From PubChem BioAssay (Tox21)
Results filed as inconclusive are left out. The source made the active and inactive calls. Calls follow the shape of the dose curve; as a rule, active = well fitted curve in the direction sought with a large enough effect in the repeat runs; inconclusive = weak or mixed curves; inactive = no such curve, though single readings can be large; an effect the other way counts as inactive or inconclusive.

Legend:
[1] = qHTS RealTime-Glo MT Cell Viability Assay in HEK293 cells - 0 hour (AID 1224880); also: nearly all actives have a fitted effect of over 45% in size; also: potency is read from the fitted curve at half-maximal effect
In short: (§1)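 Cells were seeded together with NanoLuc luciferase and a prosubstrate that viable cells reduce to a luciferase substrate. After a 5 h incubation at 37 C/5% CO2, compounds were added and luminescence was measured repeatedly during 40 h of treatment.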

[2] = A CellTox Green Cytotoxicity Assay to monitor cytotoxicity in HEK293 cells - 32 hour (AID 1224881); also: nearly all actives have a fitted effect of over 40% in size; also: potency is read from the fitted curve at half-maximal effect
In short: (§2)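 Nonlytic real-time cytotoxicity: HEK293 + CellTox Green reagent plated, 5 h preincubation, pintool compound addition (23 nL in DMSO), 37 C for 40 h, fluorescence measured at successive time points.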

[3] = A CellTox Green Cytotoxicity Assay to monitor cytotoxicity in HepG2 cells - 0 hour (AID 1224882); also: nearly all actives have a fitted effect of over 35% in size
In short: (§3)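 Read-out is fluorescence of a cyanine dye excluded from live cells that stains DNA of dead HepG2 cells, with signal proportional to cytotoxicity. Plates were read at 0, 8, 16, 24, 32 and 40 h after compound addition.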

[4] = A CellTox Green Cytotoxicity Assay to monitor cytotoxicity in HepG2 cells - 32 hour (AID 1224883); also: nearly all actives have a fitted effect of over 50% in size; also: potency is read from the fitted curve at half-maximal effect
In short: as §3

[5] = A CellTox Green Cytotoxicity Assay to monitor cytotoxicity in HEK293 cells - 8 hour (AID 1224884); also: nearly all actives have a fitted effect of over 35% in size
In short: as §2

[6] = qHTS RealTime-Glo MT Cell Viability Assay in HepG2 cells - 16 hour (AID 1224885); also: nearly all actives have a fitted effect of over 50% in size; also: potency is read from the fitted curve at half-maximal effect
In short: (§4)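 Compound treatment began 5 h after plating HepG2 cells (600/well) with NanoLuc luciferase and prosubstrate. Plates stayed at 37 C for 40 h; luminescence was captured at six time points, 0 h through 40 h.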

[7] = qHTS RealTime-Glo MT Cell Viability Assay in HEK293 cells - 24 hour (AID 1224886); also: nearly all actives have a fitted effect of over 50% in size; also: potency is read from the fitted curve at half-maximal effect
In short: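 Quantitative high-throughput screen of the Tox21 10K library in HEK293: cells and RealTime-Glo reagents plated together, compound added at 5 h, luminescence monitored through 40 h at 37 C.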

[8] = A CellTox Green Cytotoxicity Assay to monitor cytotoxicity in HEK293 cells - 16 hour (AID 1224888); also: nearly all actives have a fitted effect of over 35% in size
In short: as §2

[9] = qHTS RealTime-Glo MT Cell Viability Assay in HepG2 cells - 0 hour (AID 1224889); also: nearly all actives have a fitted effect of over 50% in size; also: potency is read from the fitted curve at half-maximal effect
In short: as §4

[10] = qHTS RealTime-Glo MT Cell Viability Assay in HEK293 cells - 8 hour (AID 1224887)
In short: as §1

Measured: Potency

CCc1ccccc1
not listed: [10]
inactive: all other assays above

CC1(C)[C@@H](OC(=O)CCC(=O)O)CC[C@]2(C)[C@H]3C(=O)C=C4[C@@H]5C[C@@](C)(C(=O)O)CC[C@]5(C)CC[C@@]4(C)[C@]3(C)CC[C@@H]12
inactive: all assays above

C=C1c2cccc(O)c2C(O)=C2C(=O)[C@]3(O)C(O)=C(C(N)=O)C(=O)[C@@H](N(C)C)[C@@H]3[C@@H](O)[C@H]12
not listed: [8] | [10]
inactive: all other assays above

CC(=O)OCC[N+](C)(C)C
not listed: [8]
inactive: all other assays above

N#[N+]c1ccc2c(S(=O)(=O)[O-])cccc2c1O
not listed: [10]
inactive: all other assays above

CC(C)=CCC/C(C)=C/CC/C(C)=C/CCC(=O)OC/C=C(\C)CCC=C(C)C
not listed: [8]
inactive: all other assays above

Cc1cccc(N(C)C(=S)Oc2ccc3c(c2)CCC3)c1
not listed: [8]
inactive: all other assays above

CC1CC(C)C(=O)C1=O (centres undefined)
active: [7] 13.8 µM
not listed: [8]
inactive: all other assays above

Cc1ccc(CO)cc1
inactive: all assays above

CCC1(CO)COCOC1
inactive: all assays above

C=C1C[C@@]23CC[C@H]4[C@@](C)(CCC[C@@]4(C)C(=O)O[C@@H]4O[C@H](CO)[C@@H](O)[C@H](O)[C@H]4O)[C@@H]2CC[C@]1(O[C@@H]1O[C@H](CO)[C@@H](O)[C@H](O[C@@H]2O[C@H](CO)[C@@H](O)[C@H](O)[C@H]2O)[C@H]1O[C@@H]1O[C@H](CO)[C@@H](O)[C@H](O)[C@H]1O)C3
not listed: [8]
inactive: all other assays above

CCOC(=O)/C=C/C(=O)OCC
not listed: [9] | [10]
inactive: all other assays above

CCCCCC[C@@H](O)C/C=C\CCCCCCCC(=O)OCC(O)CO (some centres undefined)
not listed: [8]
inactive: all other assays above

CC(C)=CCC1C(=O)N(c2ccccc2)N(c2ccccc2)C1=O
inactive: all assays above

O=C(O)c1ccc(OCCCOc2ccc(C(=O)O)cc2)cc1
not listed: [10]
inactive: all other assays above

C[C@@]12CCC[C@H]1[C@@H]1CC[C@H]3C[C@@H](O)CC[C@]3(C)[C@H]1CC2
not listed: [8]
inactive: all other assays above

CNC(=O)c1cnn(-c2nc(N)c3ncn([C@@H]4O[C@H](CO)[C@@H](O)[C@H]4O)c3n2)c1
not listed: [8]
inactive: all other assays above

CCCCCC[C@@H](O)C/C=C\CCCCCCCC(=O)O
inactive: all assays above

CC(C)Nc1cccnc1N1CCN(C(=O)c2cc3cc(NS(C)(=O)=O)ccc3[nH]2)CC1
active: [1] 9.52 µM | [9] 3.38 µM
not listed: [8]
inactive: all other assays above

C[C@@H](O)[C@H]1C(=O)N2C(C(=O)O)=C([C@H]3CCCO3)S[C@H]12
inactive: all assays above

C1C[C@@H]2[C@H]3CC[C@H](C3)[C@@H]2C1
inactive: all assays above

CN(C)CCN1C(=O)c2ccccc2N(C)c2ccccc21
not listed: [10]
inactive: all other assays above

N#CCc1ccc(Cl)cc1Cl
not listed: [10]
inactive: all other assays above

CC1(C)[C@H](C(=O)O)N2C(=O)C[C@H]2S1(=O)=O
not listed: [8]
inactive: all other assays above

CCOc1ccc(Cc2nccc3cc(OCC)c(OCC)cc23)cc1OCC
active: [4] 5.35 µM | [6] 19 µM | [7] 7.56 µM
not listed: [10]
inactive: all other assays above

CCC1CO1 (centres undefined)
not listed: [8] | [10]
inactive: all other assays above

O=C1Cc2cc(Cl)ccc2N1
not listed: [10]
inactive: all other assays above

O=C1c2ccccc2C(=O)C1c1ccc(Br)cc1
not listed: [10]
inactive: all other assays above

CO[C@]1(NC(=O)CSC(F)F)C(=O)N2C(C(=O)O)=C(CSc3nnnn3CCO)CO[C@H]21
not listed: [8] | [10]
inactive: all other assays above

C1COC1
not listed: [8]
inactive: all other assays above

O=C1CCCCCCCCCCOCCCCO1
active: [2] 49 µM
inactive: all other assays above

O=c1[nH]ncc2ccccc12
inactive: all assays above

CC(CO)CO
not listed: [10]
inactive: all other assays above

Cc1cscn1
not listed: [5] | [8] | [9]
inactive: all other assays above
